From PubChem
USP10 block: blocks human USP10 ubiquitin-rhodamine cleavage; AID 1645856; inhibition, % at 20 µM; Q14694; 47,000 compounds, 1.1% hits; purified USP10, Ub-rhodamine fluorescence, 60 min
USP30 block: human USP30 deubiquitinase inhibition | Q70CQ3 | purified USP30, Ub-rhodamine cleavage fluorescence | inhibition, % at 25 µM | 47,000 compounds, 5.3% hits | AID 1645860
USP17 block: human USP17-like deubiquitinase inhibition; purified USP17, Ub-rhodamine cleavage fluorescence, 3 h; 47,000 compounds, 6.5% hits; inhibition, % at 50 µM; A8MUK1
Target sequence (A8MUK1 whole entry, looked up): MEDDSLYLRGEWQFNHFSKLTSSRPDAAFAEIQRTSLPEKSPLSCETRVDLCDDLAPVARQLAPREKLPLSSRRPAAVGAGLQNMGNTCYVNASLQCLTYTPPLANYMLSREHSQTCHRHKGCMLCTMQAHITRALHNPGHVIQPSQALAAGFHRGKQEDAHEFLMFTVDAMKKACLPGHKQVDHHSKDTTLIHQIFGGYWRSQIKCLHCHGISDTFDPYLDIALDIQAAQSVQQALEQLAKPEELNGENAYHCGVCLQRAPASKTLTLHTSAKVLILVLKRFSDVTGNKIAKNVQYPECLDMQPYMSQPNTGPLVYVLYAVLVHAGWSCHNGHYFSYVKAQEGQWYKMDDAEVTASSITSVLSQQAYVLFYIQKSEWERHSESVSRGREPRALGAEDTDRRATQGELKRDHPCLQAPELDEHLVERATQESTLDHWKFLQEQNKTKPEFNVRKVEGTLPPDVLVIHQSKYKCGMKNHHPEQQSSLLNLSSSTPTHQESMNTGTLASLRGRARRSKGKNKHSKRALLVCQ
USP28 block: inhibitors of human USP28 deubiquitinase. Q96RU2. purified USP28, Ub-rhodamine cleavage fluorescence, 30 min. inhibition, % at 25 µM. 47,000 compounds, 3% hits. AID 1645857
USP8 inh: blocks human USP8 ubiquitin-rhodamine cleavage; inhibition, % at 20 µM; purified USP8, Ub-rhodamine cleavage fluorescence, 30 min; AID 1645853; 47,000 compounds, 4.2% hits
OTUD3 inh: human OTUD3 deubiquitinase inhibition; purified OTUD3, Ub-rhodamine fluorescence, 2 h; inhibition, % at 25 µM; 47,000 compounds, 0.7% hits; AID 1645858
Each line names hits and unclear results; the compound was inactive in the other large screens. An excerpt weighted towards active compounds, which were near 13% of everything screened. Cut-off read from the data, not from the text of the source: active = inhibition above about 30%; inactive = the rest.

Cc1ccnc(NS(=O)(=O)c2ccc(NC(=O)c3ccc(S(=O)(=O)N(C)Cc4ccccc4)cc3)cc2)n1	USP10 block 42, USP8 inh 40 (no result: USP17 block)
COc1ccccc1NC(=O)CNC(=O)c1nn(-c2ccc(OC)c(OC)c2)c(=O)c2ccccc12	USP17 block 68.2
Cc1ccc(NC(=O)c2cc(C(C)C)on2)cc1C	USP28 block 42
N#Cc1ccc(C(=O)Nc2ccc3c(N4CCCC4)ncnc3c2)cc1	USP17 block 31.3
COc1ccc(-n2c(-c3ccccc3)cn3c(-c4ccccc4)c(-c4ccccc4)nc23)cc1	USP30 block 59.2, USP17 block 54.8, USP8 inh 80.2
O=C(Nc1cccc2ccccc12)N1CCC(c2nc3c(nnn3Cc3ccc(F)cc3)c(=O)[nH]2)CC1	USP30 block 36, USP17 block 91, USP28 block 38, USP8 inh 97
CN(C)S(=O)(=O)c1ccc2[nH]cc(C3N4CC5(C)CN3CC(C)(C4)C5=O)c2c1 (centres undefined)	none
COc1ccccc1CNC(=O)Cn1c(C)nc2onc(C)c2c1=O	USP30 block 34.8
O=C(NC1CCCCCC1)C1CCN(c2cncnc2N2CCOCC2)CC1	none
CCOC(=O)N1CCN(S(=O)(=O)c2ccc(C(=O)Nc3ccc(S(N)(=O)=O)cc3)cc2)CC1	none
COc1cccc(C2CCNc3ccccc3N2)c1 (centres undefined)	USP17 block 36.0, USP8 inh 74.0
Cc1ccc(-c2cc3nc(Nc4ccc(C(N)=O)cc4)ccn3n2)cc1	USP8 inh 71.4 (no result: USP17 block)
O=c1[nH]c2c(cc1CNCCc1ccccc1)c(-c1ccc(F)cc1)nn2-c1ccccc1	USP8 inh 66 (no result: USP17 block)
COc1ccccc1CNC(=O)Cn1c(=O)[nH]c2c(-c3ccccc3)c[nH]c2c1=O	USP17 block 44.3
C[C@]12C(=O)N(c3ccccc3C(=O)NC3CCCCC3)C(=O)N1CCc1c2[nH]c2ccccc12	USP30 block 32, USP17 block 45
COc1ccc(NC(=O)c2ccc(N3C(=O)N4CCc5c([nH]c6ccc(OC)cc56)[C@@]4(C)C3=O)cc2)cc1	USP8 inh 31
COc1ccc(CCC(=O)Nc2ccc3nc(N4CCN(c5ncccn5)CC4)cc(C)c3c2)cc1	USP30 block 30.3, USP8 inh 36.3
Cc1cccc(NC(=O)c2nnn(-c3ccccc3Cl)c2C)c1C	USP28 block 39
O=C(CC(C(=O)O)c1cccc(F)c1)c1ccc(Cl)cc1 (centres undefined)	none
COCCCNc1nc2c(-c3ccc(Cl)cc3)nnn2c2ccccc12	none
O=C(Nc1ccc(OC(F)(F)F)cc1)Nc1ccc2ccccc2n1	none
CC1CCN(c2cc(-n3cnc(C(=O)N4CCCC(C)C4)c3)ncn2)CC1 (centres undefined)	USP28 block 62.3
Cc1ccc(S(=O)(=O)NCCn2ccc3ccccc32)cc1	none
O=C(Nc1ccc(OC(F)(F)F)cc1)NC1Cc2ccccc2C1	USP8 inh 42
Cn1c(=O)c2c(nc(CN(Cc3ccccc3)Cc3ccccc3)n2Cc2ccc(Cl)cc2)n(C)c1=O	none
Cc1nc(-c2cncc(-c3cccs3)c2)cc(N2CCCCC2)n1	none (no result: USP30 block, USP28 block)
Cc1c(Cl)cccc1NS(=O)(=O)c1ccc2[nH]cc(C(=O)N3CCCCCC3)c(=O)c2c1	none
Cc1cccc(C(=O)N2CCc3cc(-c4nc(NC(=O)CNc5ccccc5)sc4C)ccc32)c1	USP17 block 60, USP8 inh 57
Cc1ccc(CSc2nnc(C3CCCN3)o2)cc1 (centres undefined)	none
O=C(CCc1nnc2n(Cc3ccccc3)c(=O)c3ccccc3n12)NCc1ccc2c(c1)OCO2	USP10 block 44, USP17 block 39, USP8 inh 39
Cc1ccc(C(=O)N2CCc3cc(-c4nc(NC(=O)CN5CCCCCC5)sc4C)ccc32)cc1	none
O=C(Nc1ccc2[nH]c(=O)[nH]c2c1)c1cc2c(=O)n3ccccc3nc2s1	none
COc1ccc(NC(=O)[C@@H]2CCCN2C2=NS(=O)(=O)c3ccccc32)cn1	none
Cc1cc(N2CCN(c3ncccn3)CC2)nc2ccc(NC(=O)/C=C/c3ccccc3Cl)cc12	USP17 block 51.4, USP28 block 40.3
Cc1cc(=O)n(CC(=O)Nc2ccc(C)c(C)c2)c(N2CCCC2)n1	USP30 block 35
COc1ccc2[nH]c3c(c2c1)CCN1C(=O)N(c2ccccc2C(=O)NCCc2ccccc2)C(=O)[C@]31C	none
CN(C)c1cccc(-c2nnc(SCC(=O)Nc3ccc(F)cc3)n2-c2ccccc2)c1	none
Cc1cccc(C(=O)N2CCc3cc(-c4csc(NC(=O)CNc5ccccc5)n4)ccc32)c1	USP17 block 31
CCn1c(=O)c2nscc2n(CC(=O)Nc2ccc(C)cc2C)c1=O	none
Cc1occc1-c1nnc(SCC(=O)NCCC2=CCCCC2)o1	none
O=C(c1cccc(S(=O)(=O)Nc2ccccc2F)c1)N1CCCC1c1cccnc1 (centres undefined)	none
COc1cccc(-n2ccc(=O)c(-c3nc(-c4ccccc4Cl)no3)n2)c1	USP30 block 66, USP28 block 41, USP8 inh 68 (no result: USP17 block)
Cc1ccc(NC(=O)c2cc(C3CC3)on2)cc1	none (no result: USP30 block, USP28 block)
CC1CCN(c2nnc(-c3nc(C4CC4)no3)c3ccccc23)CC1	USP30 block 57, OTUD3 inh 31
Cc1noc(C)c1CN1CC[C@H]2O[C@H](C(=O)NCc3ccco3)CC[C@H]21	OTUD3 inh 33.1
CN(CC(=O)Nc1nc(-c2ccc3c(c2)CCN3C(=O)C2CCCCC2)cs1)C1CCCCC1	none
Cc1cc(NC(=O)c2ccc3c(=O)n4c(nc3c2)CCCCC4)no1	USP30 block 31
Cc1nc2ncnn2c(C)c1CCC(=O)NC(C)c1ccccc1 (centres undefined)	none
c1cc(-c2noc(-c3n[nH]c4c3CCCC4)n2)cc(-c2ccn[nH]2)c1	none
COc1cc(CCC(=O)N2CCCCC2c2ccn3nccc3n2)on1 (centres undefined)	none
Cc1cccc(CCNC(=O)CCc2nnc3n(CCc4ccccc4)c(=O)c4ccccc4n23)c1	USP30 block 39
COc1ccc(CNC(=O)CC2CCN(C(=O)c3ccccc3)CC2)c(OC)c1	none
O=C(CCc1nnc2n(Cc3ccc(Cl)cc3)c(=O)c3ccccc3n12)N1CCN(c2ccccn2)CC1	USP30 block 83, USP17 block 52, USP28 block 62
CCOc1ccc2[nH]c3c(=O)n(CCc4ccc(OC)cc4)cnc3c2c1	USP17 block 67
CNc1nccnc1C1CN(C(=O)CN2CCCCCC2=O)CCO1 (centres undefined)	none
Cc1cccc(C(=O)NC(NC(=O)c2cccc(C)c2)c2ccccc2F)c1	USP30 block 43, USP8 inh 57 (no result: USP17 block)
O=C1CC(C(=O)Nc2ccccc2F)N=C(N2CCN(c3ccccc3)CC2)N1 (centres undefined)	none
